Measurements taken from ChEMBL document CHEMBL3988442, “University of Dundee, Small-Polar-MMV Screening Library” (2021).

What was measured:
[1] = biological target: T1, Aspartate--tRNA(Asp/Asn) ligase (Mycobacterium tuberculosis (strain ATCC 25618 / H37Rv)) (UniProt P9WFW3); test: Assay for Asp RNA synthetase-1 from Mycobacterium tuberculosis; type: functional; design: scale not given: direction of the effect not stated beside the values; conditions: 30 µM; note: in the data most compounds retested in dose-response had high values
T1 sequence (whole entry): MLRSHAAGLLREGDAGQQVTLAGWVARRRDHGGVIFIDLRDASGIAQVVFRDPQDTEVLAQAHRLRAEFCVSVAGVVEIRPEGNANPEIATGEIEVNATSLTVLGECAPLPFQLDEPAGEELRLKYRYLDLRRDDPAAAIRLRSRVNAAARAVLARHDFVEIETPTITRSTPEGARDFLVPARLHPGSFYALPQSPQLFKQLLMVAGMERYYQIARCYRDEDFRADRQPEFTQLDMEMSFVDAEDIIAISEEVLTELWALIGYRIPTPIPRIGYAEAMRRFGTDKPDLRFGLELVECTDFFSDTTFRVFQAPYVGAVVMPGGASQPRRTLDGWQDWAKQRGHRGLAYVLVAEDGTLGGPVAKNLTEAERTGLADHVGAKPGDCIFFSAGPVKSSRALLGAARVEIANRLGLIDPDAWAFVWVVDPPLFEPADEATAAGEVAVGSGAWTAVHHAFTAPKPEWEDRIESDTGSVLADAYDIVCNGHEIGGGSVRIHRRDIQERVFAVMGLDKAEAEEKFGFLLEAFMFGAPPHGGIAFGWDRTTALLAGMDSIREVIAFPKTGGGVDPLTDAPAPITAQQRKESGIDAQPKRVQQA

[2] = biological target: Shiga toxin 2 (Escherichia coli O157:H7) (UniProt P09385+P09386); test: E. coli 0.157:H7 Shiga Toxin SOP - stx2 screening assay; type: functional; design: scale not given: direction of the effect not stated beside the values; conditions: 30 µM

Row | Structure (SMILES) | Percent Effect [1] [%] | Percent Effect [2] [%]
1 | Cn1nc2c(cc1=O)CN(Cc1nnc(-c3ccc(F)cc3)o1)CC2 | 19.5 | -108
2 | CS(=O)(=O)NC1CCN(C(=O)NCCNc2ccccn2)CC1 | 3.96 | 19.1
3 | Cc1ccc(F)cc1C(=O)N1C[C@@H](CN2CCOCC2)[C@@H](CO)C1 | -3.12 | 19.3
4 | CCS(=O)(=O)NC(C(=O)NC)c1ccc(F)c(F)c1 (configuration not stated) | -0.436 | 10.3
5 | COCCN1CCC(CNC(=O)C2(c3cccc(C)c3)CC2)CC1 | 5.2 | -5.28
6 | COc1ccc(C(CO)NC(=O)Nc2cccc(C#N)c2)cc1 (configuration not stated) | 3.45 | -32.6
7 | Cc1noc(-c2ccc(N3CCCC(C(=O)N4CCSCC4)C3)nc2)n1 (configuration not stated) | -3.39 | 10.1
8 | COc1ccccc1CNC(=O)N1CCCC(c2nncn2C)C1 (configuration not stated) | -4.33 | 25.8
9 | CN(C)c1cc(C(=O)N2CCCC(n3cccn3)C2)ccn1 (configuration not stated) | -2.86 | -7.48
10 | Cc1cc(CN2CCN(C(=O)NCc3ccc(C)s3)CC2)no1 | -8.25 | 0.0703
11 | Cc1ccc(C(=O)N2CCCS2(=O)=O)cc1Cl | -5.6 | -5.68
